Test results taken from PubChem BioAssay AID602292 (National Center for Advancing Translational Sciences (NCATS), 2012).
The campaign covered roughly 1,300 compounds. About 380 (29%) were called active. Roughly 37% stayed inconclusive and do not appear here. Some of the results follow. A number with no mark means an inactive call. Calls come from the whole dose curve; as a rule, active = well fitted inhibition curve with a large enough effect; inconclusive = small, poorly fitted or top-dose-only effect; inactive = flat fitted curve, though single readings scatter.

Target: Thyrotropin receptor (Homo sapiens) (UniProt P16473)
Test: qHTS for antagonists of the Thyroid Stimulation Hormone Receptor: Hit Validation in Primary Screen; note: nearly all actives have a fitted effect of over 80% in size;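 for activity change, negative = inhibition: cells stimulated with TSH at EC80 of 4 nM during compound exposure; cAMP by competitive HTRF where cellular cAMP lowers the 665 nm FRET signal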
Details: TSHR-expressing cells, cAMP antagonist mode; series mostly up to 58 µM; activity change, negative = inhibition: at the top concentration
From the text: The thyroid-stimulating hormone receptor (TSHR) is a member of the 7 trans-membrane-spanning receptor (7TMR) family of cell surface receptors. TSHR-mediated hyperthyroidism is important in thyroid pathology. The development of small molecule antagonists of TSHR may lead to therapeutic approaches for TSHR-mediated hyperthyroidism caused by constitutively activating mutations or stimulating auto-antibodies associated with Graves' disease. Graves' disease is the leading cause of hyperthyroidism and is caused by autoantibodies that stimulate TSHR (TsAbs) causing thyroid growth and unregulated overproduction of thyroid hormones and existing treatments have liabilities (agranulocytosis). In addition, TSHRs are known to be expressed in multiple extrathyroidal tissues including bone, brain, kidney, testis, fat and cells of the immune system but the role of the TSHR in these tissues is not clear. Therefore, TSHR antagonists/inverse agonists could be used as probes of extrathyroidal TSHR function. Finally, TSHR inverse agonists, which are a subclass of antagonists that inhibit agonist-independent (or basal or constitutive) TSHR signaling, could be used to inhibit TSH-independent signaling in patients with recurrent or metastatic thyroid cancer who are receiving thyroid hormone to suppress TSH.
In collaboration between scientist from the NCGC and the NIDDK, a miniaturized HTRF high-throughput screen was developed. It's a cell based assay, where an anti cAMP antibody contains a fluorescent cryptate tag (excitation 337 nm; emission 620 nm) and the acceptor is cAMP-d2 (excitation 620 nm; emission 665 nm). When antibody and cAMP-d2 interact and are excited by a 337 nm light, a FRET occurs resulting in emission at 665 nm. The assay is competition between cAMP-d2 and cAMP (from the cell lysate). The homogeneous protocol allows for one step dispense after stimulation that is automation friendly. This is a hit validation assay using the primary screen format.
NIH Chemical Genomics Center [NCGC]
NIH Molecular Libraries Probe Centers Network [MLPCN]
Assay Provider: Marvin Gershengorn, NIDDK
1. 3ul of 200 TSHR freshly harvested cells/well are dispensed into a 1536 TC-treated white solid bottom plate.
2. Through pintool addition, 23nl of compounds and control in 100% DMSO are added to the plate.
3. Then 1ul of EC80 TSH (4nM final) is added to the plate.
4. Assay is incubated at 37 deg C for 2 hours.
5. 2ul of cAMP antibody diluted 1:20 in lysis buffer is added.
6. Immediately following, 2ul of d2 diluted 1:20 in HBSS is added seperately.
7. The assay is incubated for 30 minutes at ambient room temperature.
8. The result is obtained by using a ViewLux read-out with HTRF settings.
% is set by controls: 0 for no effect and ±100 for the full control effect; potency is the fitted concentration of half-maximal effect.

Thyrotropin receptor (Homo sapiens), sequence (P16473 whole entry, looked up): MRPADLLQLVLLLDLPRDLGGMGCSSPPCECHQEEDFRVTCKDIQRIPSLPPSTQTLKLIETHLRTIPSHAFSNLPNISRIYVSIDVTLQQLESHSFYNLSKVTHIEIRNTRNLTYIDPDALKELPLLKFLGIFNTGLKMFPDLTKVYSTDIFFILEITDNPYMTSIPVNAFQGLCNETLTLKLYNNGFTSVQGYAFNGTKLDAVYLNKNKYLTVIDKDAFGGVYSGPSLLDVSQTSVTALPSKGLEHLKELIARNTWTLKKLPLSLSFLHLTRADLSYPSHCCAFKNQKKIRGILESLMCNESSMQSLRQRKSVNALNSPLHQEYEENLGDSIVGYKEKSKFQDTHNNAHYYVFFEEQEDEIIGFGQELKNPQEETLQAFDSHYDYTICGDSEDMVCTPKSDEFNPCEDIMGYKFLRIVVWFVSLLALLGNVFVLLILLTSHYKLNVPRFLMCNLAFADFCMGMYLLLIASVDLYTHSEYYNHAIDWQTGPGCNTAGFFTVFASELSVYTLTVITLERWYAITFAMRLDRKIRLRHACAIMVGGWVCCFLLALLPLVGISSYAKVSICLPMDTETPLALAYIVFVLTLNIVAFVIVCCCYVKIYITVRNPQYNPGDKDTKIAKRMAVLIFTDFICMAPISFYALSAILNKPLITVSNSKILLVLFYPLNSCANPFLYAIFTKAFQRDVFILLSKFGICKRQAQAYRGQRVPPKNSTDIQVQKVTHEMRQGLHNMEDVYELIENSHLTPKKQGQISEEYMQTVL

SMILES	Potency	activity change, negative = inhibition [%]
COC(=O)C1=C(c2ccc(OC(F)(F)F)cc2)C[C@@H]2CC[C@H]1N2C(=O)N1CCC(C)CC1	30.1 µM (active)	–
COC(=O)C1=C(c2ccc(OCc3ccccc3)cc2)C[C@@H]2CC[C@H]1N2C(=O)NCc1cccc(OC)c1	–	-13.2
CNc1ccc2oc(C[C@H]3O[C@@]4(CC[C@H]3C)O[C@H]([C@H](C)C(=O)c3ccc[nH]3)[C@H](C)C[C@H]4C)nc2c1C(=O)O	–	-120
COC(=O)C1=C(c2ccc(-c3ccccc3)c(F)c2)C[C@@H]2CC[C@H]1N2C(=O)NCCc1ccccc1	6.01 µM (active)	–
O=C(Nc1ccc(Oc2ccc(Cl)cc2)c(Cl)c1)c1cc(I)cc(I)c1O	1.51 µM (active)	–
Cc1nc2ccccc2c(=O)n1-c1cccc(C(F)(F)F)c1	–	-3.92
N#CC(C#N)=NNc1ccc(-n2ccc(C(F)(F)F)n2)cc1	2.39 µM (active)	–
COC(=O)C1=C(c2ccc(-c3ccccc3)c(F)c2)C[C@@H]2CC[C@H]1N2C(=O)NCCOc1ccccc1	5.36 µM (active)	–
Cc1ccccc1-c1nc(CS(=O)CC(=O)N2CCC3(CC2)OCCO3)c(C)o1 (centres undefined)	–	-7.84
O=C(C1CCN(c2nc3ccc(Br)cc3s2)CC1)N1CCC2(CC1)OCCO2	30.1 µM (active)	–
COC(=O)C1=C(c2ccc(-c3ccccc3)c(F)c2)C[C@@H]2CC[C@H]1N2C(=O)NC(C)C	23.9 µM (active)	–
N#CC(C#N)=NNc1ccc([N+](=O)[O-])cc1	2.69 µM (active)	–
Oc1ccc(Cl)cc1Cc1cc(Cl)ccc1O	30.1 µM (active)	–
COC(=O)C1=C(c2ccc(-c3ccccc3)c(F)c2)C[C@@H]2CC[C@H]1N2C(=O)NCC1CC1	23.9 µM (active)	–
COC(=O)C1=C(c2ccc(-c3ccccc3)c(F)c2)C[C@@H]2CC[C@H]1N2C(=O)NCc1ccco1	21.3 µM (active)	–
COc1cc(C(C)=O)ccc1OC(=O)N(C)c1ccccc1	–	-4.44
Cc1ccc(-n2c(C)nc3ccccc3c2=O)c(C)c1	–	-2.85
COc1cc(N2C(=O)CC(=O)NC2=O)cc(OC)c1OC	–	-3
CC12CCC3C(CC=C4CC5(CCC43C)OCCO5)C1CCC2=O (centres undefined)	–	-6.34
Nc1ccc(C2(c3ccc(N)cc3)c3ccccc3-c3ccccc32)cc1	6.01 µM (active)	–
CCN(CC)S(=O)(=O)c1ccc(NN=C(C#N)C#N)cc1	6.01 µM (active)	–
O=C(Nc1ccc2ccccc2c1)c1nn(C23CC4CC(CC(C4)C2)C3)cc1Br	–	-7.52
CNc1cc(Cl)c2nonc2c1[N+](=O)[O-]	4.78 µM (active)	–
COC(=O)C1=C(c2ccc(-c3ccccc3)c(F)c2)C[C@@H]2CC[C@H]1N2C(=O)NCCCOC(C)C	23.9 µM (active)	–
